Assay outcomes deposited in PubChem BioAssay by National Center for Advancing Translational Sciences (NCATS).
FMDV antiviral = foot and mouth disease virus antiviral activity; 410,000 tested, 1.2% active; FMDV antiviral cell-based qHTS; Potency, µM (titrated, usually from 57.9 µM), actives largely listed as inhibitors; calls by dose curve; tested in HEK293T cells; note: read-out not given here; nearly all actives have a fitted effect of over 45% in size
HCMV inh = blocks human cytomegalovirus replication; HFF cells, HCMV-luciferase reporter, 72 h; active compounds read low; activity change, negative = inhibition, % at 57.5 µM; 410,000 tested, 4.5% active; AID 1259415; in the data active = activity change below about -60%; inconclusive = no clear call, values can overlap the other calls; inactive = above about -39%
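Screen run at 2 compound doses on HFFs infected with reporter HCMV, MOI 1 PFU/cell. Luciferase activity from cell lysates at 72 h post infection gave inhibition relative to buffer-only and Salinomycin wells.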
Marburg entry inh = Marburg virus entry inhibition; Potency, µM (titrated, usually from 37.8 µM), usual class: inhibitors; 300,000 tested, 1.8% active; Marburg virus pseudotyped entry inhibition, cell reporter; AID 540276; calls by dose curve; tested in HEK293 cells
Lassa entry inh = blocks Lassa virus binding to or entry into cells; Lassa virus pseudotype entry inhibition, cell reporter; Potency, µM (doses to about 37.9 µM), actives largely listed as inhibitors; 300,000 tested, 1.2% active; AID 540256; calls by dose curve; tested in HEK293 cells; note: nearly all actives have a fitted effect of over 50% in size
Of the large screens only hits and unclear results are named; the others gave an inactive call. In the library only some 6.2% were active in any assay of this set; here they are far more common.

Cc1onc(-c2ccccc2)c1C(=O)NC(=S)Nc1sc2c(c1C#N)CCCC2	none
CSc1ccc(C2c3[nH]c4ccccc4c3CCN2C(=O)CCc2ccccc2)cc1 (stereo not given)	HCMV inh -79, Lassa entry inh 2.5µM (no result: Marburg entry inh)
CCCCC[C@H](O)c1cccc(OCc2ccc3ccccc3n2)c1	none (no result: FMDV antiviral, HCMV inh, Lassa entry inh)
CCOC(=O)CSc1nc2ccccc2c(=O)n1CC	none
Cc1ccc(S(=O)(=O)N(CC(=O)N2CCOCC2)c2ccccc2F)cc1	Lassa entry inh inconclusive
C/C(=N/NS(=O)(=O)c1ccc(C(C)C)cc1)c1ccncc1	none (no result: Marburg entry inh, Lassa entry inh)
CCCCNS(=O)(=O)c1ccc(OCC(=O)N2CCN(Cc3ccc4c(c3)OCO4)CC2)cc1	HCMV inh -83.3 (no result: Marburg entry inh, Lassa entry inh)
Nc1nc(=S)c2[nH]cnc2[nH]1	HCMV inh -86 (no result: Marburg entry inh, Lassa entry inh)
CC(=O)c1ccc(NC(=O)CCc2c(C)nc3c(c2C)c(=O)n(C)c(=O)n3C)cc1	Marburg entry inh inconclusive
Cc1onc(-c2c(F)cccc2Cl)c1C(=O)Nc1sc2c(c1C(N)=O)CCC2	FMDV antiviral inconclusive, HCMV inh -74.2, Marburg entry inh inconclusive
Cc1cccc(C(=O)Nc2sc(C)c(-c3ccccc3)c2C#N)c1	Marburg entry inh inconclusive, Lassa entry inh inconclusive
CCc1ccc(S(=O)(=O)/N=C2\C=C(Nc3ccc(C(=O)O)cc3)C(=O)c3ccccc32)cc1	FMDV antiviral inconclusive, HCMV inh -97.6, Marburg entry inh inconclusive, Lassa entry inh inconclusive
Cc1onc(-c2ccccc2)c1C(=O)Nc1sc2c(c1C#N)CCC2	FMDV antiviral inconclusive, HCMV inh inconclusive, Marburg entry inh 4.61µM, Lassa entry inh inconclusive
CCOC(=O)N(C)C[C@@H]1OCc2cn(nn2)CCCC(=O)N([C@H](C)CO)C[C@H]1C	none (no result: FMDV antiviral, Marburg entry inh, Lassa entry inh)
CCCOC(=O)Cn1c(=O)c2cc3c(=O)n(CC(=O)OCCC)c(=O)c3cc2c1=O	HCMV inh -72
O=C(c1cnn2cccnc12)N1CCOc2ccc(C(O)C(c3ccccc3)c3ccccc3)cc2C1 (stereo not given)	none (no result: HCMV inh, Marburg entry inh, Lassa entry inh)
Cc1ccc(-n2c(=O)c3ccc(C(=O)NCc4ccccc4Cl)cc3n(CC(=O)Nc3cccc(Cl)c3)c2=O)cc1	Lassa entry inh inconclusive
c1ccc2sc(C3(N4CCCCC4)CCCCC3)cc2c1	Marburg entry inh 7.1µM, Lassa entry inh inconclusive (no result: HCMV inh)
Nc1nc(=S)c2[nH]c(=S)[nH]c2[nH]1	none
CCN(CC)S(=O)(=O)c1ccc(C)c(NC(=S)N2CCN(Cc3ccc4c(c3)OCO4)CC2)c1	FMDV antiviral 20µM, HCMV inh -99, Marburg entry inh inconclusive, Lassa entry inh inconclusive
COc1ccc(CNC(=O)c2cc3c(=O)n4cccc(C)c4nc3s2)cc1	none
COc1ccc(N2CCN(C(=O)CCC(=O)N3CCOc4ccc(Cl)cc43)CC2)cc1	HCMV inh -99 (no result: Marburg entry inh, Lassa entry inh)
Cc1ccc(S(=O)(=O)/N=C2\C=C(Nc3ccc(O)cc3)C(=O)c3ccccc32)cc1	FMDV antiviral 10µM, Marburg entry inh inconclusive, Lassa entry inh 2.82µM (no result: HCMV inh)
COc1ccccc1CN1Cc2ccccc2Oc2ccccc2S1(=O)=O	none (no result: FMDV antiviral, Marburg entry inh, Lassa entry inh)
CCc1nnc(SCc2nc(-c3ccccc3F)oc2C)c2cc3sccc3n12	none (no result: Marburg entry inh)
CCOC(=O)[C@]12CCCC=C1N(CCc1ccc(OC)c(OC)c1)C(=O)[C@H](CC(=O)N1CCN(C(=O)C3CC3)CC1)C2	none (no result: Marburg entry inh, Lassa entry inh)
CCCCCn1c(=O)[nH]c2cc(C(=O)Nc3ccc(F)c(F)c3)ccc2c1=O	none
COc1ccccc1Cc1nc2ccccc2nc1SCC(=O)Nc1ccccc1C(F)(F)F	none (no result: Marburg entry inh)
COc1ccc(C(=O)Nc2ccc3nc4c(c(Nc5ccc(OC)c(OC)c5)c3c2)CCCC4)c(OC)c1	HCMV inh -92, Marburg entry inh inconclusive
N[C@H](Cn1ccc(=O)[nH]c1=O)C(=O)O	none (no result: FMDV antiviral, HCMV inh, Lassa entry inh)
Cc1ccc(S(=O)(=O)c2c(Nc3ccccc3)sc(C(=O)c3ccc4c(c3)OCO4)c2N)cc1	Lassa entry inh inconclusive (no result: Marburg entry inh)
CCC(C)CCN1C(Nc2ccccc2)=NC[C@@H]1Cc1ccccc1 (stereo not given in full)	FMDV antiviral inconclusive, HCMV inh -100 (no result: Marburg entry inh, Lassa entry inh)
Cc1cc(=O)c2cc(Cl)ccc2[nH]1	HCMV inh -63.4 (no result: Marburg entry inh, Lassa entry inh)
Cc1cccc(N2CCN(C(=O)CCC(=O)N3Cc4ccccc4Oc4ncccc43)CC2)c1C	FMDV antiviral inconclusive, HCMV inh -94, Marburg entry inh inconclusive, Lassa entry inh inconclusive
COc1ccccc1Nc1c2c(nc3ccc(NC(=O)c4ccc(OC)c(OC)c4)cc13)CCCC2	FMDV antiviral inconclusive, HCMV inh -99, Marburg entry inh 2.2µM, Lassa entry inh inconclusive
Cc1ccc(Cn2c(SCc3ccc(C(=O)NC4CCCC4)cc3)nc3ccncc32)cc1	FMDV antiviral inconclusive, HCMV inh -74.1
O=S(=O)(c1ccc(Oc2ccc(Br)cc2)cc1)N1CCOCC1	FMDV antiviral inconclusive, HCMV inh -72.7, Marburg entry inh inconclusive, Lassa entry inh inconclusive
CCOc1ccc(NC(=O)CN(c2ccccc2OCC)S(=O)(=O)c2ccccc2)cc1	Lassa entry inh inconclusive (no result: Marburg entry inh)
